Results on eight molecules are retold here after PubChem BioAssay (NCI).

Compounds without any hit were thinned out: in the full panel of roughly 83,000, 20% have a hit.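 How to read the values: 0–100, growth inhibition (40 = 60% inhibited); 0, no net growth; -100 to 0, cell death (-40 = 40% of starting cells died; -100 = all dead).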 Unmarked numbers belong to inactive results. Active and inactive are the calls of the source. The calls were made as follows: active = growth percent below 10; inactive = the rest.

Among the test systems are HCT-15 colon; HT29 colon; SNB-75 CNS; SNB-19 CNS; U251 CNS; PC-3 prostate; SK-MEL-5 melanoma; UACC-62 melanoma; SK-MEL-28 melanoma; SK-MEL-2 melanoma; EKVX NSCLC; SN12C renal; UO-31 renal; TK-10 renal; ACHN renal; CAKI-1 renal; A498 renal; CCRF-CEM leukemia; MOLT-4 leukemia.
What all share (test): NCI-60 one-dose screen, 48 h (100 = growth as untreated, 0 = no growth, -100 = all killed)
What all share (details): 10 µM

Turning to `CCOC(=O)c1sc(N/N=C(\C)c2ccc3c(c2)Nc2ccccc2S3)nc1C`, the growth with HCT-15 colon was 5.74% (active); with HT29 colon it was 30%; in the assay on SNB-75 CNS, 97.7%; in the assay with SNB-19 CNS, 49.7%; in the assay with U251 CNS it was 27.3%; with PC-3 prostate, 21.9%. Besides, the growth was 20.8% in the assay with SK-MEL-5 melanoma; 32.4% with UACC-62 melanoma; 39.1% in the assay on SK-MEL-28 melanoma; 10.7% in the assay on SK-MEL-2 melanoma; 26.1% with EKVX NSCLC; 51.3% with SN12C renal. In addition, the growth in the assay with UO-31 renal is 29.4%; in the assay on TK-10 renal it was 36.8%; in the assay on ACHN renal, 16.9%; with CAKI-1 renal it was 32.2%; in the assay with A498 renal, 30.6%; with CCRF-CEM leukemia, 32.4%. In the assay on MOLT-4 leukemia, the growth was 14.8%.

Regarding `COc1ccc2[nH]c(=O)c(CSc3cccc(N)c3)cc2c1`, the growth in the assay with HCT-15 colon is 48.2%; with HT29 colon, 75.4%; in the assay with SNB-75 CNS, 82.7%; with SNB-19 CNS, 70.4%; in the assay with U251 CNS it was 70.1%; with PC-3 prostate, 69.2%. The growth in the assay on SK-MEL-5 melanoma is 6.41% (active); in the assay on UACC-62 melanoma, 16.5%; in the assay with SK-MEL-28 melanoma it was 69.6%; in the assay on SK-MEL-2 melanoma, 64%; in the assay on EKVX NSCLC, 48.7%; in the assay with UO-31 renal, 56.8%. Also, the growth in the assay with TK-10 renal is 72.3%; in the assay with ACHN renal it was 20.9%; with CAKI-1 renal it was 40.5%; in the assay with A498 renal, 72.6%; in the assay on CCRF-CEM leukemia, 47.2%; in the assay on MOLT-4 leukemia, 41.2%.

For `Cc1ccc(CNC(=O)Cc2ccc3c(c2)CN(C2CCC(=O)NC2=O)C3=O)cc1` (stereo not given), the growth is -20.1% (active) with HCT-15 colon; 24.6% in the assay with HT29 colon; -16.8% (active) in the assay on SNB-75 CNS; 4% (active) in the assay with SNB-19 CNS; 55.5% in the assay with U251 CNS; 10.4% in the assay with PC-3 prostate. The growth with SK-MEL-5 melanoma was -70.5% (active); in the assay on UACC-62 melanoma, 40.6%; in the assay with SK-MEL-28 melanoma it was 22%; with SK-MEL-2 melanoma, 0.232% (active); with EKVX NSCLC it was 54.5%; in the assay with SN12C renal, 4.57% (active). Besides, the growth in the assay with UO-31 renal was -21.3% (active); with TK-10 renal it was 33.2%; in the assay with ACHN renal it was 30.5%; in the assay on CAKI-1 renal it was 52.6%; with A498 renal, -9.84% (active); with CCRF-CEM leukemia, 8.32% (active). The growth in the assay with MOLT-4 leukemia is -24.9% (active).

Consider `COc1ccc(/C=N/N=C(\C)c2ccc3c(c2)Nc2ccccc2S3)cc1O`, for which the growth in the assay with HCT-15 colon was 29.8%; in the assay with HT29 colon, 85.3%; in the assay on SNB-75 CNS it was 66%; in the assay on SNB-19 CNS it was 63.7%; with U251 CNS it was 64.5%; with PC-3 prostate it was 45.4%. Moreover, the growth was -23.5% (active) in the assay with SK-MEL-5 melanoma; 58.9% with UACC-62 melanoma; 48.5% in the assay on SK-MEL-2 melanoma; 40.4% in the assay with EKVX NSCLC; 70.1% with SN12C renal; 47% in the assay with UO-31 renal. Besides, the growth was 70.6% in the assay on TK-10 renal; 43.3% in the assay with ACHN renal; 55.1% with CAKI-1 renal; 75.5% with A498 renal; 33.9% in the assay on CCRF-CEM leukemia; 13.6% in the assay on MOLT-4 leukemia.

On to `C=C1CCC2C3(C)COC(c4c(F)cccc4F)OC3CCC2(C)C1C/C=C1/C(=O)OCC1O` (stereo not given), for which the growth in the assay with HCT-15 colon is -18.7% (active); in the assay with HT29 colon, 3.23% (active); in the assay with SNB-75 CNS, 23.2%; in the assay with SNB-19 CNS, -7.73% (active); in the assay with U251 CNS it was -94.2% (active); with PC-3 prostate, 5.05% (active). The growth is -65.5% (active) in the assay on SK-MEL-5 melanoma; -4.04% (active) in the assay with UACC-62 melanoma; -51.2% (active) with SK-MEL-28 melanoma; -44.7% (active) in the assay with SK-MEL-2 melanoma; 3.87% (active) with EKVX NSCLC; -24.1% (active) with SN12C renal. The growth with UO-31 renal is -91.6% (active); in the assay on TK-10 renal it was -23.2% (active); with ACHN renal, -97.8% (active); with CAKI-1 renal, 2.15% (active); in the assay with A498 renal it was 141%; in the assay with CCRF-CEM leukemia, 13.9%. Further, in the assay with MOLT-4 leukemia, the growth is 11.4%.

On to `COc1ccc(C(=O)/C=C/c2cc(F)cc(C(F)(F)F)c2)cc1S(N)(=O)=O`, for which the growth is -77.9% (active) in the assay on HCT-15 colon; -68.3% (active) in the assay with HT29 colon; 63.2% with SNB-75 CNS; -92.6% (active) with SNB-19 CNS; -72.9% (active) in the assay with U251 CNS; -10.2% (active) in the assay with PC-3 prostate. Moreover, the growth was 3.71% (active) with SK-MEL-5 melanoma; -55.5% (active) with UACC-62 melanoma; -68.4% (active) in the assay with SK-MEL-28 melanoma; 12.8% with SK-MEL-2 melanoma; 7.02% (active) in the assay on EKVX NSCLC; -69.1% (active) with SN12C renal. The growth in the assay with UO-31 renal is -92.7% (active); in the assay with TK-10 renal, -12.4% (active); with ACHN renal it was -100% (active); with CAKI-1 renal, -85.7% (active); with A498 renal it was 88.2%; in the assay on CCRF-CEM leukemia, 4.86% (active). Moreover, in the assay on MOLT-4 leukemia, the growth was 1.63% (active).

For the molecule `CC(=O)Nc1ccc(-n2cnc3cc(-c4ccc(NS(C)(=O)=O)cc4)ccc32)cc1`, the growth with HCT-15 colon was 32.4%; with HT29 colon, 34.2%; with SNB-75 CNS, 35.6%; in the assay with SNB-19 CNS, 61.1%; with U251 CNS it was 59.8%; in the assay with PC-3 prostate, 62.8%. Besides, the growth with SK-MEL-5 melanoma was 69.5%; in the assay on UACC-62 melanoma, 54.7%; with SK-MEL-28 melanoma, 85.3%; with SK-MEL-2 melanoma, 73.2%; with EKVX NSCLC, 61%; in the assay on SN12C renal, 46.3%. For the same molecule, the growth was 32.1% with UO-31 renal; 83.7% in the assay with TK-10 renal; 52.3% in the assay on ACHN renal; 17.5% in the assay on CAKI-1 renal; 86.5% with A498 renal; 36.1% with CCRF-CEM leukemia. Further, the growth in the assay with MOLT-4 leukemia is 24.5%.

`CCOC(=O)C1=C(N)N(c2ccccc2)C2=C(C(=O)CC(C)(C)C2)C1c1ccccc1OC` (stereo not given): the growth in the assay on HCT-15 colon was 96.3%; in the assay on HT29 colon, 103%; with SNB-75 CNS, 94%; in the assay on SNB-19 CNS, 92.2%; in the assay with U251 CNS, 111%; with PC-3 prostate, 89.2%. Also, the growth is 97.2% in the assay with SK-MEL-5 melanoma; 80.4% with UACC-62 melanoma; 110% in the assay with SK-MEL-28 melanoma; 109% with SK-MEL-2 melanoma; 91.9% in the assay on EKVX NSCLC; 92.6% in the assay on SN12C renal. Moreover, the growth in the assay with UO-31 renal is 74.4%; in the assay on TK-10 renal it was 106%; in the assay on ACHN renal, 103%; in the assay on CAKI-1 renal it was 97.2%; with A498 renal, 98.7%; in the assay on CCRF-CEM leukemia, 100%. Besides, the growth in the assay with MOLT-4 leukemia is 105%.
